# Source: PubChem BioAssay AID651650 (Sanford-Burnham Center for Chemical Genomics, 2012)
# Target: Neuropilin-1 (Homo sapiens) (UniProt O14786)
# Assay: blockers of CendR peptide binding to NRP-1 – biochemical, FP and AlphaScreen panel, dose response (AID 651650)
# Conditions: NRP-1 b1b2 / RPARPAR peptide binding, FP or AlphaScreen; run 1, at 100 µM (top of the series)
# Sequence of Neuropilin-1 (Homo sapiens) (O14786 whole entry, looked up): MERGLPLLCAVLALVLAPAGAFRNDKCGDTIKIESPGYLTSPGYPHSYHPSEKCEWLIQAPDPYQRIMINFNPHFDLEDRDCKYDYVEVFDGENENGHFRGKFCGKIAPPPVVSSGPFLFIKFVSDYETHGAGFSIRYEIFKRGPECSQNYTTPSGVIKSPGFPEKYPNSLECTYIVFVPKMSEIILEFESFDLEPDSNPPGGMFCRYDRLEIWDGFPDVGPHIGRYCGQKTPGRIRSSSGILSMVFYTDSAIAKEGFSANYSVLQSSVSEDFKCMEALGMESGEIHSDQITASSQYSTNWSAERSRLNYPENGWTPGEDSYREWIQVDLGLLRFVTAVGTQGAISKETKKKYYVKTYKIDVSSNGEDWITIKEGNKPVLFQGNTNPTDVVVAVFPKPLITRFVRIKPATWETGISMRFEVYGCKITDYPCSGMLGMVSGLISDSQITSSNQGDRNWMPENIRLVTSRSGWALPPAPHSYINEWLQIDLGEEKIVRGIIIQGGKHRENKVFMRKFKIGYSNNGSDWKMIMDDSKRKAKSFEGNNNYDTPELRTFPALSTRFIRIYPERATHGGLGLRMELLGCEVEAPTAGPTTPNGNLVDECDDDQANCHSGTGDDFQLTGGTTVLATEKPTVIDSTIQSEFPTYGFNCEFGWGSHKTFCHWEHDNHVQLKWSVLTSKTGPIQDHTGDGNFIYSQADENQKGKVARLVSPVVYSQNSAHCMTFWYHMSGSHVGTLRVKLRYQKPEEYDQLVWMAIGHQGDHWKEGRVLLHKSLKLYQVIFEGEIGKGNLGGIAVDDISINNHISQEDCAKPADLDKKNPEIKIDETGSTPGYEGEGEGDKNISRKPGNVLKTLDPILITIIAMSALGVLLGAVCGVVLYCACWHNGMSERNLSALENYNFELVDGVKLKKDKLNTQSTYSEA
row,SMILES,inhibition
1,Fc1cc(Cl)ccc1Nc1nc(NCc2ccccc2)nc2ccsc12,23%
2,O=C(NCCCN1CCCC(O)C1)c1cc(COc2ccc(F)cc2F)on1 (stereo unspecified),50.2%
3,Cc1ccccc1Oc1ccc2c(c1)[C@@H]1C[C@H](N(C)C(=O)Nc3cc(Cl)cc(Cl)c3)[C@H]([C@H](C)O)C(=O)N1CC2,97.5%
4,C=C1CCN([C@@H](CC(C)C)C(=O)NCc2ccccc2)S(=O)(=O)c2ccccc21,12.9%
5,Cc1cccc(C)c1Nc1nnc(SCC(=O)Nc2cc(S(=O)(=O)N3CCCCC3)ccc2Cl)s1,-15.9%
6,CCC(=O)Nc1nc2nc(-c3ccccc3)cc(-c3ccccc3)n2n1,37.2%
7,C[C@@H](NC(=O)c1[nH]cnc1C(=O)Nc1cccc(Cl)c1)c1ccccc1,54.3%
8,CC(C)COC(=O)C1C2C=CC3(CN(C(C)c4ccc(Br)cc4)C(=O)C13)O2 (stereo unspecified),60.2%
9,COc1ccc(C(=O)N2CCC(C(=O)NCc3ccccn3)CC2)cc1,20.9%
10,COc1ccc(C(=O)N[C@H](C(=O)Nc2nc3c(s2)CCCC3)C(C)C)cc1,22.5%
11,O=C(NNC(=O)c1csc(N2CCOCC2)n1)c1ccc(=O)[nH]c1,39.8%
12,CCC1=C(OC(=O)N(CC)CC)N2C(=O)OC(=NCCOC)[C@]2(Cc2ccccc2)[C@H]2C1=CC[C@H]1C(=O)N(CC(=O)OC)C(=O)[C@H]12,56.3%
13,CCc1ccc(NC(=O)CCn2nc(C)c(S(=O)(=O)N3CCCCC3)c2C)cc1,51.9%
14,O=C(CSc1nnc(Cc2ccccc2)n1Cc1ccccc1)NCc1ccco1,8.68%
15,CCCc1c(C)nc(N2CCN(c3ccccc3OC)CC2)[nH]c1=O,37.3%
16,CCc1ccc(C2CC(=O)N(c3cccc(F)c3)C3=C2C(=O)OC3)cc1 (stereo unspecified),33.7%
17,CCN(c1ccccc1)S(=O)(=O)c1ccc(C(=O)N(CCCN(C)C)c2nc3cc4c(cc3s2)OCO4)cc1,72.6%
18,C=C(C)C1CC=C(C)/C(=N\NC(=O)CNc2ccccc2OC)C1 (stereo unspecified),-8.81%
19,Cc1ccc(C(=O)N/C(=C\c2sccc2C)C(=O)NCc2ccco2)cc1,53.9%
20,CCO[C@@H]1OC(C(=O)NCc2ccccc2)=C[C@H](c2ccc(Br)cc2)[C@H]1CCCO,102%
21,CN(C)CCOC(c1ccc(Cl)cc1)c1ccccn1 (stereo unspecified),32%
22,CCCCc1ccc(S(=O)(=O)N2CCC3(CC2)OCCO3)cc1,16.7%
23,CCNS(=O)(=O)c1ccc(CCC(=O)O)cc1,23.4%
24,CCOC(=O)c1ccc(NC(=O)CN2CCc3ccccc3C2)cc1,1.94%
25,NC(=S)NNC(=S)Nc1ccccc1,9.47%
26,COC(=O)[C@@]1(Cc2ccc(OC)cc2)[C@H]2c3cc(C(=O)N4CCCC4)n(CCN4CCOCC4)c3C[C@H]2CN1C(=O)c1ccccc1,38.7%

row,SMILES,inhibition
1,CC(=O)c1cccc(S(=O)(=O)N2CCC(C(=O)O)(c3ccccc3)CC2)c1,49.1%
2,Cn1cnc2cc(NC(=O)c3ccco3)ccc21,77.5%
3,O=C(NCCN1CCOCC1)c1cc(-c2ccc(F)cc2)on1,17.9%
4,CC(Oc1ccccc1)C(=O)NC1=NCCS1 (stereo unspecified),51.9%
5,CCn1c(N)c(C(=O)NCc2cccnc2)sc1=S,100%
6,CC(Nc1ccc2ccccc2c1)C(=O)N/N=C/c1ccncc1 (stereo unspecified),45.8%
7,Cc1ccccc1/C=C/c1nc2ccccc2c(=O)n1CCc1ccccc1,34.1%
8,CC1(C(=O)NCc2cccc3ccccc23)CCN1Cc1cccc2c1OCO2 (stereo unspecified),21%
9,Nc1ccc(C(=O)Nc2ccc(Nc3ccncc3)cc2)c([N+](=O)[O-])c1,102%
10,CC(C)C[C@@H](COc1ccccc1)N1CCN(CCc2ccccc2)CCC1=O,46.6%
11,O=C(/C=C/c1ccco1)N/C(=C\c1ccccc1)C(=O)NCCc1nc2ccccc2[nH]1,11.8%
12,CCC1=C(OC(=O)N(CC)CC)N2C(=O)OC(=NCC3CC3)[C@]2(Cc2ccccc2)[C@H]2C1=CC[C@H]1C(=O)N(C)C(=O)[C@H]12,-6.33%
13,COc1cccc(OCCNC(=O)Nc2cc(F)c(F)cc2Cl)c1,54.1%
14,Oc1ccc(-c2nc3ncccn3c2Nc2ccc3c(c2)OCO3)cc1,41.8%
15,CC(OC(=O)c1ccco1)C(=O)Nc1nc(-c2ccccc2)cs1 (stereo unspecified),-9.71%
16,CCOc1ccc(/C=C2/Sc3ccc(C(=O)NCC4CCCO4)cc3N(C)C2=O)cc1OC (stereo unspecified),77.7%
17,O=C(O)CSc1nnc(-c2ccc(Cl)cc2Cl)n1-c1ccc(Cl)cc1,74.1%
18,O=C(NNc1ncnc2c1cnn2-c1ccc(F)cc1)c1ccco1,25.9%
19,OCCNc1ncnc2ccc(Br)cc12,66.8%
20,COc1cc(CN2C[C@@H](CO)O[C@@H](n3cnc4c(N5CCN(c6ccccc6)CC5)ncnc43)C2)cc(OC)c1OC,52.8%
21,O=C(CCCNC(=O)/C(=C\c1ccc(F)cc1)NC(=O)c1ccccc1)OCc1ccccc1,-33%
22,C=CCN(CC=C)C(=O)C1CC(=O)N(c2ccc(Br)cc2)C1 (stereo unspecified),-4.22%
23,O=C(CCC(=O)Nc1ccccc1Cl)NN=C1CCCC1,67.6%
24,Cc1ccnc(N2CCC(C(=O)Nc3ccc4c(c3)OCCO4)CC2)n1,41.7%
25,CC(CN1CCOCC1)OC(=O)c1ccc2c(c1)OCCO2 (stereo unspecified),19.2%
26,Cc1ccc(COn2c(-c3ccc(Cl)cc3Cl)nc3ncccc32)cc1,7.33%

row,SMILES,inhibition
1,CC1CCN(C(=O)c2[nH]cnc2C(=O)NCc2ccc(CNC(=O)OC(C)(C)C)cc2)CC1,55.2%
2,Cc1cc(=O)n2nc(N3CCCC(C(=O)N4CCOCC4)C3)sc2n1 (stereo unspecified),17%
3,O=C(CCc1ccc(Oc2cc([N+](=O)[O-])cc([N+](=O)[O-])c2)cc1)N1CCCCCC1,75.6%
4,COc1cc(OC)nc(NC(=O)COC(=O)c2cccc(Cl)c2)n1,98.8%
5,CCOC(=O)C1CCN(S(=O)(=O)c2ccc3c(c2)CCN3C(=O)C2CCC2)CC1,6.43%
6,CC1(C)c2ccccc2C(=O)c2ccccc21,-7.21%
7,CC(C)OC(=O)CSc1nnc(-c2ccccn2)n1-c1ccccc1,-4.4%
8,Cc1ccccc1-n1ncc2c1CC(C)(C)CC2NC(=O)c1ccncc1 (stereo unspecified),28.1%
9,O=C(Nc1cccc2c1CCCC2)c1cc(C2CCCCN2C(=O)CCCc2ccccc2)on1 (stereo unspecified),-15%
10,C=CCC1(CC=C)CCCN1C(=O)c1cc(COc2cccc(OC)c2)on1,39.2%
11,CN(Cc1ccccc1)C(=O)c1nc[nH]c1C(=O)N1CCN(C(=O)OC(C)(C)C)CC1,53.3%
12,COc1ccc(N(CC(=O)NCc2ccco2)C(=O)CCC(=O)Nc2ccccn2)cc1,-5.26%
13,O=[N+]([O-])c1ccc(-n2nnnc2CN2CCCCC2)cc1,22.7%
14,COc1ccc(NC(=O)CN(C)CC(=O)Nc2cccc(F)c2)cc1Cl,71.1%
15,O=Cc1ccc(-c2ccccc2C(=O)O)o1,51.8%
16,O=S1(=O)CCOC[C@H](Cc2ccccc2)N1Cc1ccccc1F,46.5%
17,C=C1CCN(C(C(=O)OC)C(C)C)S(=O)(=O)c2ccc(F)cc21 (stereo unspecified),68%
18,COc1ccc(-c2csc(NC(CO)c3nc4ccccc4n3CCCO)n2)cc1 (stereo unspecified),41.5%
19,CCCN(C(=O)Cn1c(C(F)(F)F)nc2ccccc21)C1CCS(=O)(=O)C1 (stereo unspecified),60.7%
20,CC(C)Oc1ccc(F)cc1-c1cc(C(=O)NCc2ccc(F)cc2)[nH]n1,16%
21,N#CC(C#N)=Cc1cc2ccccc2nc1N1CCCCC1,-3.26%
22,CCC(=O)Nc1cc2c3c(c1)CCC(=O)N3CCC2,101%
23,O=C(c1ccccn1)N1CCN(S(=O)(=O)c2ccccc2)CC1,80.9%
24,COC(=O)C1N[C@@H]([C@@H](NC(=O)COc2ccccc2)C(=O)NCc2ccccc2)SC1(C)C (stereo partly specified),18.2%
